Hits are enriched below; roughly 1.7% of the tested compounds scored in any of these assays.
GLP1R inv ag: acts as inverse agonist at human GLP-1 receptor; P43220; HEK293 GLP-1R CRE-luciferase, luminescence, 24 h; GLP-1R form is constitutively active; Potency, µM (doses to about 38.3 µM), without a hit: at the highest dose activity change, negative = inhibition, actives largely listed as inhibitors; hit rate 1.6% among 410,000; AID 624417; also: % is scaled to controls: 0 for no effect and ±100 for the full control effect; nearly all actives have a fitted effect of over 55% in size
Target sequence (P43220 whole entry, looked up): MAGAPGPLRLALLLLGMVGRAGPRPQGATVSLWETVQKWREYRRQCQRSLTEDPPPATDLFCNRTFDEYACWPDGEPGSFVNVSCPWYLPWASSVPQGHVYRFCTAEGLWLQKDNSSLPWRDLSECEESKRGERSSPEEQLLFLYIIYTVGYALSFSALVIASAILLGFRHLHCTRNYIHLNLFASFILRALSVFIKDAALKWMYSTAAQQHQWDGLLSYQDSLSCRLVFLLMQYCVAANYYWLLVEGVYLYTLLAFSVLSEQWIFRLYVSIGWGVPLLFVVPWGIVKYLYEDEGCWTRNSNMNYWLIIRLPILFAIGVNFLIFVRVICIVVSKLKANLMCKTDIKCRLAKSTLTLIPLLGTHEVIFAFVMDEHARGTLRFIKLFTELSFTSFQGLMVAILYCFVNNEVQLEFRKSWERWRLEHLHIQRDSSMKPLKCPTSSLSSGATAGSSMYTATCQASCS
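Readout was luciferase luminescence, measured 12 min after detection reagent at room temperature. Beforehand, GLP-1R reporter HEK293 cells had sat 12 h, then received compounds for 24 hr at 37 deg C.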
GLP-1R agonist: GLP-1 receptor (human) agonism; P43220; HEK293 GLP-1R CRE-luciferase, luminescence, 4-6 h; cells express a hypersensitive GLP-1R form; Potency, µM (top dose mostly 45.6 µM), without a hit: at the highest dose activation, hits mostly activators; hit rate 0.007% among 380,000; also: % of control where 0% means no effect
HEK293 tox: cytotoxic in the GLP-1 receptor inverse agonist counter-screen; HEK293 cAMP-luciferase reporter cells, luminescence, 24 h; Potency, µM (series often up to 38.3 µM), without a hit: top-dose activity change, negative = inhibition, usual class: inhibitors; hit rate 0.13% among 410,000;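 also: loss of luciferase light is scored as toxicity; % is scaled to controls: 0 for no effect and ±100 for the full control effect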
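Compound-treated cells are incubated 24 hr at 37 deg C under 5% CO2 after a 12 hour attachment period, then luciferase detection reagent is added and luminescence is measured following 12 min at room temperature; lowered signal indicates toxicity.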
PTHR1 agonist: agonists of human PTHR1 parathyroid hormone receptor; HEK293 GP2 PTHR1 cells, GloSensor cAMP luminescence, 1 h; Potency, µM (titrated, usually from 115 µM), for inactives: top-dose activation, most hits filed as activators; hit rate 0.075% among 410,000; also: nearly all actives have a fitted effect of over 55% in size
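HEK-293-derived GP2 cells expressing PTHR1 and a GloSensor cAMP reporter, 3,000/well, plated overnight, given luciferin plus IBMX (each 0.5 mM as added) for 1 h at 37 °C, then compound for 1 h at 37 °C. Luminescence was read after 15 min at room temperature.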
* marks the source's active call; other numbers are inactive results; i = inactive; ? = inconclusive; nt = no result shown; [ ] = another dose, or the depositor's remark. Calls follow the shape of the dose curve; as a rule, active = well fitted curve in the direction sought with a large enough effect; inconclusive = small, poorly fitted or top-dose-only effect, or another doubt; inactive = no such curve, though single readings can be large; an effect the other way counts as inactive or inconclusive. Potency is read from the fitted curve at half-maximal effect.

SMILES	GLP1R inv ag	GLP-1R agonist	HEK293 tox	PTHR1 agonist
CC1CCc2[nH]c3ccc(C(=O)N4CCCC(C(F)(F)F)C4)cc3c2C1 (configuration not stated)	10µM*	-14.2%	-13.0%	i
CC1(C(=O)Nc2ccc(Cl)c(C(F)(F)F)c2)Cc2c(-c3ccc(C(N)=O)cc3)ccnc2O1 (configuration not stated)	?	-2.2%	?	-21.1%
O=C(CSc1cn(CC(=O)N2CCCCC2)c2ccccc12)NCc1ccccc1Cl	?	nt	-14.6%	-17.4%
Nc1nc(SCC(=O)Nc2ccc([N+](=O)[O-])cc2)[nH]c(=O)c1NC(=O)c1ccc(Br)o1	10.1%	-2.6%	2.1%	-11.2%
COc1cc(-c2nc3ccc(C)cn3c2Nc2ccc(Cl)cc2)ccc1O	3.55µM*	nt	?	-15.6%
CCOC(=O)c1cnc2c(C)c(Cl)ccc2c1N1CCN(CC)CC1	7.94µM*	14.1%	18.7%	i
O=C(NCCOc1ccc(F)cc1)c1ccccc1SCc1ccccc1	?	7.1%	17.7%	-23.9%
O=[N+]([O-])c1ccccc1Oc1ccc(C(F)(F)F)cn1	10.8%	15.8%	-3.1%	-6.0%
COCc1c(C(=O)N2CCN(Cc3c(F)cccc3Cl)CC2)oc2ccccc12	10µM*	23.6%	-2.4%	-10.8%
CC(C)CNC(=O)COC(=O)c1c2c(nc3ccccc13)/C(=C\c1cccs1)CC2	4.47µM*	-8.8%	i	-4.0%
CC1=Nc2nc(N3CCCCCC3)c(C#N)c3c4c(nc(c23)N1)N(c1ccc2ccccc2c1)C(=O)C4	0.501µM*	-6.4%	4.5%	i
O=c1[nH]c(/C=C\c2ccc(O)c(O)c2)nc(O)c1[N+](=O)[O-]	-11.4%	2.5%	11.2µM*	i
Cc1ccc(-c2nnc(SCC(=O)Nc3ccccc3F)o2)cc1	2.24µM*	-2.1%	-8.3%	-90.8%
COc1ccc2c(c1)N(S(=O)(=O)c1ccccc1)CCC2=O	-4.0%	16.5%	2.9%	i
Cc1cc(OCc2cc(C(=O)N(C)Cc3ccccn3)no2)cc(C)c1Cl	2µM*	-0.5%	1.8%	-33.7%
COc1ccccc1CN(C)C(=O)C(c1ccccc1)c1ccccc1	12.6µM*	2.6%	?	-37.8%
CC(=O)Oc1ccc2c(C)c(CC(=O)N3CCN(C(=O)C4COc5ccccc5O4)CC3)c(=O)oc2c1C (configuration not stated)	-14.4%	4.6%	i	-18.6%
Cc1ncc(C(O)c2ccc(N(C)C)cc2)n1Cc1ccccc1 (configuration not stated)	-19.4%	6.0%	3.4%	-19.4%
O=c1c(-c2ccccc2)nc2ccccc2n1C(CCc1ccccc1)c1nc2ccccc2[nH]1 (configuration not stated)	10µM*	nt	-14.7%	0.3%
O=c1[nH]c(=S)[nH]c2scc(-c3ccc(Br)cc3)c12	14.9%	-0.2%	22.1%	-14.6%
O=C(c1ccc(Cl)c(Cl)c1)N(Cc1ccco1)c1ccc(O)cc1	11.2µM*	2.0%	-2.9%	-32.2%[57.5 µM]
COc1ccc(C2CC(C(F)(F)F)n3nc(C(=O)NCc4cn(C)nc4C)c(Cl)c3N2)cc1 (configuration not stated)	-6.0%	6.1%	-0.3%	i
Cc1cc2cc(CNC(=S)Nc3ccc(OC(F)(F)F)cc3)ccc2[nH]1	11.2µM*	-3.0%	?	i
O=C1/C(=C\c2ccc(Cl)c(Cl)c2)CN(C(=O)CCN2CCOCC2)C/C1=C/c1ccc(Cl)c(Cl)c1	?	-14.0%	2.82µM*	-42.3%
CCN(CC(=O)NCc1ccc(Cl)cc1)C(=O)CSc1ccc(Br)cc1	6.31µM*	0.0%	3.8%	-42.5%
SMILES	GLP1R inv ag	GLP-1R agonist	HEK293 tox	PTHR1 agonist
CCOC(=O)c1c(C)[nH]c(CCC(=O)Nc2cc(Cl)ccc2OC)c1C	?	nt	-3.8%	-21.0%
Cc1ccc(C2N(c3ccc(Cl)cc3)C(=O)N3CCCN23)cc1 (configuration not stated)	10µM*	8.3%	-8.2%	-9.8%
Cc1cccc(N(Cc2ccccc2)C(=O)CCl)c1	10µM*	1.4%	-27.4%	-51.5%
Cc1n[nH]c(=O)c2c(NC(=O)CSc3nn(-c4ccccc4)c(=S)s3)oc(C)c12	1.6%	2.4%	11.1%	-1.0%
Cc1cc(C)c(NC(=O)Cn2nnc(-c3nc(-c4ccncc4)no3)c2N)c(C)c1	2.2%	nt	0.7%	i
CCOC(=O)CN(C(=O)CSc1nnnn1C)c1ccccc1	16.4%	7.2%	-8.0%	i
CCCN(CC(=O)Nc1ccccc1C)C(=O)CCCOc1ccc(Br)cc1	8.91µM*	1.1%	2.4%	-23.3%
Cc1ccc(NC(=O)C(NC2CCCc3ccccc32)c2ccccc2)c([N+](=O)[O-])c1 (configuration not stated)	3.98µM*	1.6%	6.9%	i
Cc1[nH]c2ccccc2c1/C=N/Nc1ccc([N+](=O)[O-])cc1	2.82µM*	3.8%	?	-5.2%
CCOc1cccc(C2c3[nH]c4ccccc4c3CCN2C(=O)c2ccccc2F)c1 (configuration not stated)	5.62µM*	nt	-6.3%	-11.3%
COc1ccc(N2C(=O)C(CN3CCCCC3)C2c2ccccc2)cc1 (configuration not stated)	?	14.4%	-5.3%	0.0%
CCOc1ccc2oc(C(=O)N3CCN(c4ccccc4OCC)CC3)c(C)c2c1	11.2µM*	1.0%	-6.4%	i
O=C(CN(Cc1ccccc1)S(=O)(=O)c1ccc(Br)cc1)NCc1ccco1	7.94µM*	1.2%	2.4%	i
Cc1cc(C)c2sc(N(CCCN(C)C)C(=O)c3ccc(S(=O)(=O)N(C)Cc4ccccc4)cc3)nc2c1	11.2µM*	-9.6%	?	i
COc1ccc2cc1Oc1ccc(cc1)CC1c3c(cc(OC)c4c3Oc3cc5c(cc3O4)CCNC5C2)CCN1C (configuration not stated)	5.62µM*	-5.7%	11.2µM*	i
CCOc1ccccc1OCCN1CCC(Cc2ccccc2)CC1	?	9.5%	?	-25.4%
COc1ccc(-c2nc3ccccc3c(C(=O)Nc3ccc(S(=O)(=O)Nc4cc(C)on4)cc3)c2C)cc1	5.01µM*	-5.4%	5.6%	-4.3%
Cc1ccsc1/C=N\NC(=O)Cn1nnc2ccccc21	?	2.4%	-13.9%	-23.5%
COc1ccc2c(Cl)c(-c3nnc(SCC(=O)c4ccccc4)n3C)sc2c1	11.2µM*	-1.5%	-25.1%	-2.9%[57.5 µM]
COc1ccc(C(CNC(=O)c2oc3c(Cl)cccc3c2C)N2CCCC2)cc1 (configuration not stated)	10µM*	23.1%	?	-59.2%
N#CC(c1cccc(Cl)c1)c1ccc2c(C(F)(F)F)cc(C(F)(F)F)nc2n1 (configuration not stated)	3.16µM*	-23.7%	-27.4%	-12.4%
CCOC(=O)N1CCc2c(sc(NCc3sccc3C)c2C(=O)Nc2ccccc2OCC)C1	-18.2%	nt	-0.4%	i
Cc1ccc2nc(N(CCCN(C)C)C(=O)c3ccc(S(=O)(=O)N4CCCCCC4)cc3)sc2c1	?	-5.5%	?	i

Source: PubChem BioAssay
